From PubChem BioAssay (NCI)
“And” between values parts separate entries of the source, which are not always exact repeats. Equal values may be shown once. The panel holds about 79,000 compounds, 15% with a hit somewhere; the sample as a whole holds those more often. Rule as the data show it: active = growth inhibition above about 70%; inactive = the rest.

How the values were obtained:
[1] = NCI Yeast Anticancer Drug Screen. Data for the rad50 strain (AID 155);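 also: 0% = growth of vehicle-only cultures of the same strain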; settings: S. cerevisiae rad50 strain growth inhibition, active compounds read high; at 50.0 µM unless noted
How it was run: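 Vehicle-treated cultures provide the reference for the growth inhibition reported for compound-exposed, repair-deficient yeast.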

[2] = NCI Yeast Anticancer Drug Screen. Data for the mec2-1 strain (AID 157); settings: S. cerevisiae mec2-1 strain, active compounds read high; at 50.0 µM unless noted
How it was run: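 Vehicle-treated cultures served as reference for growth inhibition of compound-exposed mec2-1 yeast.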

[3] = NCI Yeast Anticancer Drug Screen. Data for the sgs1 mgt1 strain (AID 161);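 also: 0% = growth of cultures given vehicle only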; settings: S. cerevisiae sgs1 mgt1 strain, active compounds read high; at 50.0 µM unless noted
How it was run: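 Genetically altered yeast, compound exposure, growth inhibition relative to vehicle.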

[4] = NCI Yeast Anticancer Drug Screen. Data for the cln2 rad14 strain (AID 165);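 also: 0% = growth equal to vehicle treated cultures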; settings: S. cerevisiae cln2 rad14 strain, active compounds read high; at 50.0 µM unless noted
How it was run: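 Each compound was tested on cln2 rad14 yeast. Inhibition of growth was calculated against vehicle-exposed controls.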

[5] = NCI Yeast Anticancer Drug Screen. Data for the bub3 strain (AID 167); settings: S. cerevisiae bub3 mutant strain, active compounds read high; at 50.0 µM unless noted
How it was run: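 Mutant yeast screening strain plus compound; vehicle-treated cultures serve as the 0% inhibition reference.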

[6] = NCI Yeast Anticancer Drug Screen. Data for the mlh1 rad18 strain (AID 175); settings: S. cerevisiae mlh1 rad18 strain growth inhibition, active compounds read high; at 50.0 µM unless noted
How it was run: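 Vehicle-treated cultures served as the reference for growth inhibition in a yeast strain carrying DNA damage repair alterations exposed to each compound.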

Measured: growth inhibition

N#Cc1ccc(/C=C(/C(=O)c2ccccc2)c2ccccc2)cc1
inactive: [1] 7.35% | [2] -31.9% | [3] 0.2% | [4] 6.85% | [5] -23.8% | [6] -3.35%

CC(Br)C(=O)NC(CC(N)=O)C(=O)O (stereo not drawn)
inactive: [1] 1.8% and -8.25% | [2] -15.6% and -16.1% | [3] -9.15% | [4] 4.2% | [5] -14.7% | [6] 23% and -17.1%

CC1CC(C)OC(C(Br)CBr)O1 (stereo not drawn)
inactive: [1] 5.05% | [2] -10.9% | [3] -4.8% | [4] 15% | [5] -13.9% | [6] 12.1%

CCC12C=CCN3CC[C@@]4(c5cc([C@@]6(C(=O)OC)C[C@@H]7CN(CCc8c6[nH]c6ccccc86)C[C@](O)(CC)C7)c(OC)cc5N(C)[C@H]4[C@@](O)(C(=O)NCCCCCCCCCCCC(=O)O)[C@@H]1O)C32 (stereo partly drawn)
inactive: [1] 19% | [2] 19.8% | [3] 21.6% | [4] 5% | [5] 25.3% | [6] -17.6%

O=S(=O)(O)c1ccc(Nc2ccccc2)cc1
inactive: [1] -1.2% and 5.95% | [2] -38.8% and -24.1% | [3] -11% | [4] -18.3% | [5] 2% | [6] -20.9% and 6.2%

C[N+]1(Cc2ccco2)CCCCC1
inactive: [1] -12.6% | [2] 9.65% | [3] 0.15% | [4] -14.4% | [5] 9% | [6] -6.85%

O=C(CCC(=O)Nc1ccc(Cl)c(Cl)c1)Cc1nc2ccccc2o1
inactive: [1] -8.25% | [2] -24.4% | [3] -11.2% | [4] 18.6% | [5] -13.7% | [6] 1.1%

CN(CCOC(=O)Nc1ccccc1)N=O
inactive: [1] 9.35% | [2] -9.35% | [3] 0.75% | [4] -15.4% | [5] 7.7% | [6] -3%

CCC(C)C(C#N)(CCN(CC)CC)c1ccccc1 (stereo not drawn)
inactive: [1] 15.2% | [2] 12.6% | [3] 28.4% | [4] 7.3% | [5] 32.9% | [6] 14.5%

O=C(c1ccc(-c2ccccc2)cc1)c1ncc(-c2ccc(-c3ccccc3)cc2)[nH]1
inactive: [1] 15.5% | [2] 10.7% | [3] 17.1% | [4] -4% | [5] 19.1% | [6] 21.3%

CCC(C)(CC=C(C)C)c1ccncc1 (stereo not drawn)
inactive: [1] -6.7% | [2] 1.95% | [3] 3.1% | [4] -16.8% | [5] 9.6% | [6] -9.6%

CCCOC(=O)c1ccc([N+](=O)[O-])cc1
inactive: [1] 16.4% | [2] 4.2% | [3] 14.2% | [4] 8.75% | [5] -16.7% | [6] -23.1%

O=CNc1nc[nH]c1-c1noc(=O)[nH]1
inactive: [1] -2.75% | [2] -9.5% | [3] -3.5% | [4] -23.9% | [5] -10.8% | [6] -6.8%

CC1=CC(C)C(C(=O)OCC(C)C)C(C(=O)OCC(C)C)C1 (stereo not drawn)
inactive: [1] -13.2% | [2] -6% | [3] -5.1% | [4] 1.45% | [5] 23% | [6] -22.4%

Fc1ccc(/C=C2/c3cc(Cl)ccc3-c3c(Cl)cc(Cl)cc32)cc1
inactive: [1] 44.6% | [2] 3.25% | [3] 15.7% | [4] -5.1% | [5] -3.5% | [6] 5.5%

CC(C)NCC(O)COc1cccc2[nH]c3ccccc3c12 (stereo not drawn)
inactive: [1] -2.75% | [2] -8.45% | [3] -8.5% | [4] -36.4% | [5] -0.8% | [6] -0.4%

COC(=O)c1cc(-c2ccc(N)cc2)n2c(N)nnc2n1
inactive: [1] 15% | [2] 23.4% | [3] 25.8% | [4] -1.55% | [5] 2.45% | [6] 18.6%

CSc1nc2c([nH]1)c(=O)n(C)c(=S)n2C
inactive: [1] 4.95% | [2] 6.05% | [3] -0.85% | [4] 12.1% | [5] 0.4% | [6] -4.25%

Cc1cccc(NC(=O)N(C(C)C)C(C)C)c1
inactive: [1] -16.4% | [2] -38.2% | [3] -3.55% | [4] 2.8% | [5] 5.8% | [6] -27.6%

CCOC(=O)c1cnc2sc3ccc4ccccc4c3n2c1=O
inactive: [1] 51.9% | [2] 23.4% | [3] 61% | [4] 36.1% | [5] 51.3% | [6] 60.7%

CC(=O)c1c(Cl)nnc(-c2ccccc2)c1-c1ccccc1
inactive: [1] -9% | [2] 0.05% | [3] -9.2% | [4] -21.9% | [5] -11.7% | [6] -12.3%

CCN(CC)CCNc1ccc(COC(=O)NC)c2sc3ccccc3c(=O)c12
inactive: [1] 3.9% | [2] -2.4% | [3] -8.3% | [4] -12.2% | [5] -17.4% | [6] -58.9%

Clc1ccc(/C=C/c2nc(Cl)c(-c3ccc(Cl)cc3)c(Cl)n2)cc1
inactive: [1] -15.2% | [2] -18.8% | [3] -3.1% | [4] 14.3% | [5] -23.8% | [6] 5.3%

CNC(=O)C(C(=O)NC)c1ccccc1
inactive: [1] 8.05% | [2] -4.65% | [3] -1.15% | [4] -18.5% | [5] -2.9% | [6] 10.8%

Cc1ccc([N+](=O)[O-])cc1NC(=O)N(Cc1ccccc1)Cc1ccccc1
inactive: [1] 8.7% | [2] 1.5% | [3] 10.8% | [4] 9.4% | [5] 17.3% | [6] -0.05%

Cc1c(Cl)cccc1C(=O)O
inactive: [1] -3.15% | [2] 10.7% | [3] 3.65% | [4] -3.15% | [5] -10% | [6] 27.6%

CC1(CO)COC(C)(C)OC1
inactive: [1] 16.1% | [2] 5.85% | [3] 7.1% | [4] 29.2% | [5] 2.75% | [6] 13.6%

Cc1ccc(C(=O)OCC(C)C)s1
inactive: [1] -6.6% | [2] 1.35% | [3] -25.8% | [4] -40.8% | [5] -6.55% | [6] 13.4%

Cc1onc(-c2ccccc2)c1C(C)(O)c1ccccc1 (stereo not drawn)
inactive: [1] 12.8% | [2] 11.2% | [3] 16.6% | [4] -17.9% | [5] 18.2% | [6] 5.7%

CN(C)C(Cc1cnc[nH]1)C(=O)N1CCCC1C(N)=O (stereo not drawn)
inactive: [1] -22.4% | [2] -45.8% | [3] -9.65% | [4] -0.8% | [5] -20.8% | [6] 5.85%

CN(CCO)c1ccccc1
inactive: [1] -12.3% | [2] -14.8% | [3] -40.4% | [4] -17.9% | [5] -48.4% | [6] -8%

CC(=O)Nc1ccn(C2OC(CO)C(O)C2O)c(=O)n1 (stereo not drawn)
inactive: [1] -3.6% | [2] 26.9% | [3] 0.05% | [4] 31.1% | [5] -11.6% | [6] 8.3%

O=C(O)CCNc1ccc(Cl)cc1[N+](=O)[O-]
inactive: [1] 25.8% | [2] 26.8% | [3] 30.4% | [4] 16.1% | [5] 34.9% | [6] 25.8%

C=CCOC(=O)c1ccc(C(C)C)cc1
inactive: [1] 25.1% | [2] 12% | [3] 9.5% | [4] 7.6% | [5] 8% | [6] 35.6%

O=C1NC(=O)[C@@]2(CC[C@@H](O)C2)c2ccncc21
inactive: [1] 3.55% | [2] -42.6% | [3] -10.2% | [4] 16.4% | [5] -33.2% | [6] -86.5%

C/C=C\c1noc2c1C(=O)OC(C)C2 (stereo not drawn)
inactive: [1] 49.4% | [2] 23.4% | [3] 40.4% | [4] 14.2% | [5] 22.4% | [6] 17.6%

O=C(O)c1cc(C(=O)O)cc(C(=O)O)c1
inactive: [1] -1.55% | [2] -16.2% | [3] -8.1% | [4] -56.9% | [5] -3.05% | [6] -30.1%

CC(=O)Nc1nc(SCc2ccccc2)c2[nH]cnc2n1
inactive: [1] -25.2% | [2] 1.75% | [3] 0.6% | [4] -43.5% | [5] 31.2% | [6] 7.3%
